Assay outcomes: PubChem, National Center for Advancing Translational Sciences (NCATS)
DT40 TDP1 no CPT: qHTS for Inhibitors of human tyrosyl-DNA phosphodiesterase 1 (TDP1): qHTS in cells in absence of CPT. DT40 Tdp1-/- hTDP1 cells, no CPT, ATP luminescence, 48 h. Potency, µM (doses to about 46.2 µM), hits mostly inhibitors. hit rate 15% among 420,000. AID 686978, 2013; further: nearly all actives have a fitted effect of over 55% in size
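Readout: luminescence from CellTiter-Glo after 30 min in the dark at RT. Cells: DT40 Tdp1-/- with stable hTDP1, 400/well. Exposure: compounds alone, ≥48 hr, 37 °C.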
HT1080 IDH1KD tx: HT-1080 IDH1 knockdown cell toxicity (counter line). HT-1080 IDH1 knockdown viability, ATP luminescence, 48 h. Potency, µM (titrated, usually from 46.1 µM), actives largely listed as cytotoxic. hit rate 2% among 360,000
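IDH1KD HT-1080 cells, 750/well, RPMI + 5% FBS; compound pinned after 2 h settling; 48 h, 37 °C; CellTiter-Glo luminescence; % activity normalised to DMSO and no-cell wells; curves fitted, classed by r2 and efficacy.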
HT1080-NT tox: kills 2HG-producing HT-1080-NT fibrosarcoma cells; HT-1080-NT fibrosarcoma viability, CellTiter-Glo ATP luminescence, 48 h; Potency, µM (titrated, usually from 46.1 µM), actives largely listed as cytotoxic; hit rate 1.6% among 360,000;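 further: NT is the 2HG producing partner of a matched IDH1 knockdown line; nearly all actives have a fitted effect of over 55% in size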
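Compounds were tested in concentration-response format on HT-1080-NT cells for 48 hours at 37 degrees C. Cell viability came from CellTiter-Glo luminescence; curves were classified by r2, response magnitude and activity.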
KB-3-1 tox: KB-3-1 parental cell cytotoxicity | KB-3-1 viability, CellTiter-Glo ATP luminescence, 72 h | Potency, µM (series often up to 46.1 µM), usual class: cytotoxic | hit rate 1.4% among 400,000 | AID 1347075; further: nearly all actives have a fitted effect of over 60% in size
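Luminescent ATP read-out (CellTiter-Glo) measures survival of drug-naive KB-3-1 cells after 72 h compound exposure at 37 °C. Titration series was screened from lowest to highest concentration, with DMSO vehicle plates as background controls.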
KB-V1 MDR tox: kills drug-selected multidrug resistant KB-V1 cells; KB-V1 MDR cells viability, CellTiter-Glo, 72 h; Potency, µM (series often up to 46.1 µM), hits mostly cytotoxic; hit rate 3.4% among 400,000; AID 1347076; further: nearly all actives have a fitted effect of over 60% in size
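KB-V1 MDR subline cells in DMEM (phenol-red free, 10% FBS) exposed to compounds in qHTS concentration series for 72 h at 37 degrees C. Viability read by CellTiter-Glo luminescence; concentration-effect curves fitted after normalization and correction.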
DT40 TDP1 CPT: DT40-hTDP1 cell growth loss with CPT | chicken DT40 Tdp1-/-;hTDP1 cells + 20 nM CPT, ATP luminescence, 48 h | Potency, µM (highest dose often 46.2 µM), usual class: inhibitors | hit rate 12% among 420,000 | AID 686979; further: nearly all actives have a fitted effect of over 55% in size
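Chicken DT40 Tdp1-/- cells complemented with human TDP1, 400 cells/well, exposed to compounds plus 20 nM camptothecin for at least 48 h at 37 C; viability read as ATP content by CellTiter-Glo luminescence.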
Numbers stand for hits; i = inactive; ? = inconclusive; nt = no result shown; [ ] = another dose, or the depositor's remark. Most compounds without a hit are left out; they make up all but 19% or so of the library. The call rests on the fitted dose curve; in most records, active means well fitted curve in the direction sought with a large enough effect; inconclusive means small, poorly fitted or top-dose-only effect, or another doubt; inactive means no such curve, though single readings can be large; an effect the other way counts as inactive or inconclusive.

SMILES	DT40 TDP1 no CPT	HT1080 IDH1KD tx	HT1080-NT tox	KB-3-1 tox	KB-V1 MDR tox	DT40 TDP1 CPT
Cc1cccn2c(=O)nc(SCC(=O)N3CCC(C)CC3)nc12	i	i	i	i	i	i
Cc1ccc(S(=O)(=O)Nc2ccsc2C#N)cc1	i	i	i	i	i	i
CCOc1ccc(CCN2C(=S)N([C@@H](CC(C)C)CN3CCCC3CN3C(=S)NC[C@@H]3Cc3ccc(O)cc3)C[C@@H]2Cc2ccccc2)cc1 (stereo partly specified)	?	i	i	?	?	16.4µM
CC(=O)c1c(C)[nH]c(C2=NNC(=NC(C)(C)C)SC2)c1C	i	i	i	i	i	i
CC(C)[N+](C)(C)CC(O)COc1cccc2ccccc12 (stereo unspecified)	i	nt	nt	nt	nt	i
COc1ccc(C)cc1NC(=O)Nc1cc(C(=O)NCc2ccc(C)cc2)ccc1N1CCCC1	?	nt	nt	i	?	?
Cc1ccc(NC(=O)N2CCN(C/C=C/c3ccccc3)CC2)cc1	i	i	i	i	i	i
N#C/C(=C\N1CCOCC1)c1ccccc1	i	i	i	i	i	i
O=C(NC1CCCCCCC1)c1ccc2c(c1)OCO2	?	i	i	i	i	i
COC(=O)C1=C(N)Oc2cc(C)n(C)c(=O)c2C1c1ccc(Cl)cc1 (stereo unspecified)	14.6µM	i	i	i	?	?
Cc1cccc(N=N/C(=C\O)C(=O)c2cccs2)c1	?	13µM	?	i	26µM	?
NS(=O)(=O)c1cccc(NC(=O)CSc2nnc(-c3ccncc3)n2C2CC2)c1	i	i	i	i	i	i
C=CC(=O)Oc1ccc(N2Cc3ccccc3C2=O)cc1	4.61µM	i	i	i	i	3.66µM
CN[C@@H](CO)C(=O)NC[C@H]1O[C@@H](n2cnc3c(N)ncnc32)[C@H](O)[C@@H]1O	i	i	i	i	i	i
COc1ccc(C2=NOC(Cn3nc(C(=O)NCc4ccc(OC(F)(F)F)cc4)cc3-c3ccccc3)C2)cc1 (stereo unspecified)	?	i	i	i	i	?
CCCNc1nc2c(c(=O)n(C)c(=O)n2C)n1Cc1ccc(F)cc1	9.2µM	i	i	?	i	6.51µM
CC(C)OC(=O)c1c(NC(=O)C2c3ccccc3Oc3ccccc32)sc2c1CCCC2	?	nt	nt	i	i	?
C/C(=N\NC(=O)c1cc(C)nc2ccccc12)c1ccccn1	0.731µM	?	?	i	i	1.46µM
CCOC(=O)c1ccc(NC(=S)N(CCCN2CCN(C)CC2)Cc2cccs2)cc1	i	?	?	i	i	i
CCN(C(=O)CCS(=O)(=O)c1cccc2nonc12)c1ccc(F)cc1	i	i	i	i	i	i
Cc1ccc(C)c(N2CCN(CCCNC(=O)Cn3ncc4c([nH]c5ccccc54)c3=O)CC2)c1	21µM	nt	nt	i	?	15µM
CCO[C@H]1OC(C(=O)NC2CC2)=C[C@@H](C2CCCCC2)[C@@H]1CCCO	23µM	i	i	i	i	21µM
Cc1ccc(CSc2nc(=O)c3c(n2C)NC(=O)CC3c2ccc(OC(C)C)cc2)cc1 (stereo unspecified)	i	nt	nt	i	i	?
Cc1ccc(Sc2c(C)nn(C(C)(C)C)c2OC(=O)C(C)(C)C)cc1	?	nt	nt	i	i	i
CCOC(=O)N1CCC(NC(=O)c2oc3c(C)c(C)ccc3c2C)CC1	?	i	i	i	?	21µM
SMILES	DT40 TDP1 no CPT	HT1080 IDH1KD tx	HT1080-NT tox	KB-3-1 tox	KB-V1 MDR tox	DT40 TDP1 CPT
CC1=CC(C)C(/C=N/n2cnnc2)C(C)C1 (stereo unspecified)	i	i	i	i	i	i
CCC(=O)c1cc2c(C)cc(=O)oc2c(C)c1OC	i	i	i	i	?	i
Cc1ccc(OCC(=O)N(Cc2nc(-c3ccccc3)no2)C(C)C)cc1C	?	nt	nt	i	i	?
CC1=CC(=O)C(C(C)C)=CC1=NC(=O)c1ccc(C)cc1	2.06µM	i	i	i	i	2.31µM
Nc1ccn(Cc2ccccc2)n1	i	i	i	i	?	i
COc1ccc(-c2cccc([C@H]3[C@@H]4C=CC[C@@H](C)[C@@H]4C(=O)N3Cc3ccccc3)c2)cc1	21µM	?	?	?	i	23µM
Cn1c(CN2CCN(CCO)CC2)c(C#N)c2ccccc21	i	i	i	?	i	i
CCn1c(C(=O)N2CCC(Cc3ccccc3)CC2)cc2sccc21	?	i	i	i	i	?
COc1ccc(-n2c(C)cc(/C=N/Nc3nnc(C)n3N)c2C)cc1	16µM	?	i	i	i	23µM
O=C(Cc1ccc2ccccc2c1)NO	i	i	i	nt	nt	i
CC1=C(C(N)=O)C(c2cccc(Br)c2)n2nc(SCc3ccccc3)nc2N1 (stereo unspecified)	i	nt	nt	i	i	i
COc1ccc(CSc2nnnn2Cc2ccccc2)cc1OC	i	i	i	i	23µM	i
N#C/C(=C\C1=C(N2CCOCC2)C(=C/c2cccc([N+](=O)[O-])c2)/CC1)C(=O)Nc1ccccc1F	10µM	i	i	i	i	9.2µM
O=c1c2c3c(sc2nc2n1CCCCC2)CCCC3	i	i	i	i	i	23µM
COc1ccc(CNC(=O)CCc2c(C)nc3c(c2C)c(=O)n(C)c(=O)n3C)cc1	i	nt	nt	i	i	i
COc1ccc(/C=N\NC(=O)COc2ccccc2)c(C(=O)O)c1OC	i	i	i	i	i	i
O=C(c1ccc(Cl)cc1)N(Cc1ccccc1F)N1C(=O)CCCC1=O	i	i	i	i	i	i
CCc1ccc(NC(=O)C2CCCN(S(=O)(=O)c3ccc(F)cc3)C2)cc1 (stereo unspecified)	7.3µM	nt	nt	i	i	8.2µM
O=C(C[n+]1ccccc1Br)c1ccc(-c2ccccc2)cc1	i	nt	nt	i	?	?
Cc1cccc(Cc2c(C)nc3c(C(=O)NCc4ccco4)cnn3c2C)c1	11µM	?	?	i	i	22µM
COC(=O)c1c(NC(NC(=O)CC(C)C)C(Cl)(Cl)Cl)sc2c1CCC2 (stereo unspecified)	?	i	i	i	18µM	?
N=c1c2c(-c3ccccc3)c(-c3ccccc3)n(Cc3ccccc3)c2ncn1CCO	i	?	i	i	18.4µM	i
CCCOc1ccc(CNC(=O)c2ccc(-n3c(C)cc4c3CCC(C)C4)cc2)cc1 (stereo unspecified)	?	nt	nt	i	i	?
Cc1ccc(C(=O)Nc2cccc(Oc3ccccc3)c2)o1	?	i	i	i	?	18µM
